Bioassay records from PubChem.
This is a sample that favours compounds with a hit; in the whole collection about 19% have one here.
HT1080 IDH1KD tx – kills HT-1080 cells with IDH1 knockdown. AID 686971. Potency, µM (series often up to 46.1 µM), without a hit: at the highest dose activity, negative = toxicity, usual class: cytotoxic. HT-1080 IDH1 knockdown viability, ATP luminescence, 48 h. 360,000 tested, 2% active;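 further: 0% = DMSO wells and -100% = cell-free medium wells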
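Cytotoxicity counter-line: IDH1KD HT-1080, 48 h, CellTiter-Glo. Curves classed by r2, magnitude and activity.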
DT40 TDP1 no CPT – qHTS for Inhibitors of human tyrosyl-DNA phosphodiesterase 1 (TDP1): qHTS in cells in absence of CPT; 420,000 tested, 15% active; Potency, µM (titrated, usually from 46.2 µM), for the others: top-dose activity change, negative = growth inhibition, actives largely listed as inhibitors; DT40 Tdp1-/- hTDP1 cells, no CPT, ATP luminescence, 48 h; further: nearly all actives have a fitted effect of over 55% in size
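Luminescent ATP content (CellTiter-Glo) served as the growth readout. Knockout chicken DT40 cells expressing human TDP1 were exposed to compounds without camptothecin for a minimum 48 hr at 37 °C.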
DT40 TDP1 CPT – DT40-hTDP1 cell growth loss with CPT; 420,000 tested, 12% active; chicken DT40 Tdp1-/-;hTDP1 cells + 20 nM CPT, ATP luminescence, 48 h; AID 686979; Potency, µM (highest dose often 46.2 µM), for the others: top-dose activity change, negative = growth inhibition, usual class: inhibitors; further: nearly all actives have a fitted effect of over 55% in size
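Chicken DT40 Tdp1-/- cells complemented with human TDP1, 400 cells/well, exposed to compounds plus 20 nM camptothecin for at least 48 h at 37 C; viability read as ATP content by CellTiter-Glo luminescence.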
KB-V1 MDR tox – KB-V1 MDR subline cytotoxicity; Potency, µM (highest dose often 46.1 µM), actives largely listed as cytotoxic; KB-V1 MDR cells viability, CellTiter-Glo, 72 h; 400,000 tested, 3.4% active; AID 1347076; further: nearly all actives have a fitted effect of over 60% in size
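Luminescent ATP read-out (CellTiter-Glo, 10 min) measures survival of drug-selected KB-V1 MDR cells after 72 h, 37 degrees C compound exposure. Medium: phenol-red-free DMEM, 10% FBS. Values from fitted concentration-response curves.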
KB-3-1 cytotox – kills parental KB-3-1 adenocarcinoma cells; KB-3-1 viability, CellTiter-Glo ATP luminescence, 72 h; Potency, µM (series often up to 46.1 µM), actives largely listed as cytotoxic; 400,000 tested, 1.4% active; AID 1347075; further: nearly all actives have a fitted effect of over 60% in size
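Parental KB-3-1 viability, qHTS format: 72 h compound exposure, 37 °C; CellTiter-Glo; media-only wells and DMSO plates as controls; concentration-effect fits on corrected data.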
HT1080NT lethal – kills 2HG-producing HT-1080-NT fibrosarcoma cells; AID 686970; Potency, µM (doses to about 46.1 µM), for the others: top-dose activity, negative = less viability, usual class: cytotoxic; 360,000 tested, 1.6% active; HT-1080-NT fibrosarcoma viability, CellTiter-Glo ATP luminescence, 48 h;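 further: NT is the 2HG producing partner of a matched IDH1 knockdown line; 0% = DMSO-treated cells and -100% = media-only wells without cells; nearly all actives have a fitted effect of over 55% in size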
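Compounds were tested in concentration-response format on HT-1080-NT cells for 48 hours at 37 degrees C. Cell viability came from CellTiter-Glo luminescence; curves were classified by r2, response magnitude and activity.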
An asterisk follows results filed as active; i = inactive; u = inconclusive; x = no result given; [ ] = dose if it differs, or a comment. The call rests on the fitted dose curve; in most records, active means well fitted curve in the direction sought with a large enough effect; inconclusive means small, poorly fitted or top-dose-only effect, or another doubt; inactive means no such curve, though single readings can be large; an effect the other way counts as inactive or inconclusive. Unless noted, on the % scale 0 is the no-effect control and ±100 the full control effect; potency means the concentration at half of the fitted maximal effect.

SMILES | HT1080 IDH1KD tx | DT40 TDP1 no CPT | DT40 TDP1 CPT | KB-V1 MDR tox | KB-3-1 cytotox | HT1080NT lethal
CCC(=O)N1CCc2cc(Br)cc(S(=O)(=O)N3CCC(C(=O)Nc4ccccc4CC)CC3)c21 | x | u | u | i | i | x
CCn1c(=O)c(C(=O)Nc2nc3ccccc3[nH]2)c(O)c2ccccc21 | 10µM* | 2.6µM* | 2.9µM* | 1.2µM* | 12µM* | 7.3µM*
Cc1ccc(C(C)C)c(OCCCN2C(=O)NC(C)(C)C2=O)c1 | 1% | -25% | 3% | 15µM* | i | -1%
C=CCC(CC=C)(CNC(=O)C(=O)Nc1cc(C)ccc1OC)c1ccc(OC)c(OC)c1 | x | 16µM* | 8.2µM* | i | i | x
O=C(CSCc1ccc(F)cc1)Nc1ccc(F)cc1 | 11% | -11% | -6% | i | i | 16%
Cc1ccc(C)c(N2CCN(C(=O)c3cnc4c(-c5ccccc5)c(C)nn4c3C)CC2)c1 | x | u | 26µM* | i | i | x
O=C(COc1ccccc1)Nc1nc(-c2cccnc2)cs1 | 7% | u | u | i | i | 8%[9.24 µM]
CCC(C)n1c(SCc2ccc(C(C)(C)C)cc2)nc2ccsc2c1=O (stereo not drawn) | x | 13µM* | 13µM* | x | x | x
CC(C)N(C(=O)CSc1nnc(NC(=O)c2cccs2)s1)C(C)C | -14% | 13% | 2% | 23µM* | i | 1%
CN(C)CCSc1nc(-c2ccccc2)nc2c1CCCC2 | -10% | 16µM* | 12µM* | i | i | -23%
COc1ccc(C(C(=O)NCc2ccccc2)n2c(=O)c(-c3cc4ccccc4[nH]3)nc3ccccc32)cc1 (stereo not drawn) | u | u | u | i | i | u
O=C(Nc1ccc(S(=O)(=O)N2CCCC2)cc1)Nc1ccc(F)cc1F | -25% | 29µM* | u | i | i | -2%
Cc1ccc(S(=O)(=O)N(C)C)cc1NC(=O)CN1CCN(Cc2ccccc2)CC1 | 5% | -2% | 11% | u | i | 6%
COc1ccccc1NC(=S)N(CCCN(C)C)Cc1cc2cc3c(cc2[nH]c1=O)OCO3 | -3% | -16% | -1% | i | i | -3%
O=C(CNC(=O)c1ccncc1)N/N=C/c1ccc(O)cc1O | -7% | 18µM* | u | i | i | -17%
CCCCNc1nc2c(S(=O)(=O)c3ccc(C)cc3)nnn2c2ccsc12 | x | -1% | -5% | i | i | x
O=C1NC(Cc2c[nH]c3ccccc23)C(=O)N1Cc1ccc(CN2C(=O)NC(Cc3c[nH]c4ccccc34)C2=O)cc1 (stereo not drawn) | -13% | 23µM* | u | i | i | -10%
CC1(C(=O)Nc2cnc3ccccc3c2)CCN1Cc1ccc(-c2ccccc2)o1 (stereo not drawn) | 1% | 16µM* | u | u | i | -21%
COc1ccc(CNC(=O)C2=C(C)C(=O)OC23CCN(C(C)=O)CC3)cc1 | x | -21% | 3% | i | i | x
CCCNC(=O)c1c(NC(=O)c2ccccc2)sc2c1CCC(C(C)(C)C)C2 (stereo not drawn) | x | -11% | 2% | i | i | x
C(=C\c1ccccc1)/CN1CCN(C(c2ccccc2)c2nnnn2C2CCCC2)CC1 (stereo not drawn) | u | 23µM* | 18µM* | i | i | u
CCc1ccc(NC(=O)Cn2nc(SC)c(S(=O)(=O)c3ccc(OC)cc3)c2N)cc1 | x | -20% | -12% | u | i | x
O=C(COc1ccccc1)Nc1nc2ccccc2[nH]1 | 7% | 16µM* | u | i | i | 5%
CCN(C(=O)CN1C(=O)NC(c2ccccc2)(c2ccc(C)c(C)c2)C1=O)C1CCS(=O)(=O)C1 (stereo not drawn) | -13% | u | 1% | i | i | -6%
Cc1ccc2c(c1)C1CN(C)CCC1N2S(=O)(=O)c1ccc(C#N)cc1 (stereo not drawn) | -13% | -26% | -14% | i | i | -11%
SMILES | HT1080 IDH1KD tx | DT40 TDP1 no CPT | DT40 TDP1 CPT | KB-V1 MDR tox | KB-3-1 cytotox | HT1080NT lethal
COC(=O)c1ccc(COc2cccc3c2CCN(Cc2cccc(C)c2)C3=O)o1 | -24% | u | u | 16µM* | u | -19%
CCn1c(C)nc2cc(C(=O)N/N=C/c3ccc(N4CCOCC4)cc3)ccc21 | -10% | u | -17% | i | i | 3%
CCOc1ccccc1N(CC(=O)NCCSc1ccccn1)S(=O)(=O)c1ccc(C)cc1 | -10% | 21µM* | u | i | i | -6%
COc1ccc([C@H]2CC(=O)C=C(c3ccnc4ccc(Cl)cc34)C2)cc1 | 3.7µM* | 9.2µM* | 8.2µM* | i | u | 18µM*
N#Cc1c(-c2ccco2)cc(-c2ccc(F)cc2)nc1N | -1%[9.24 µM] | 18µM* | u | i | i | -16%
COc1ccc(CCNC(=O)c2cc3c(s2)-c2ccccc2OC3)cc1OC | x | 12µM* | u | i | i | x
CN(C)S(=O)(=O)c1cccc(NC(=O)c2ccc(COc3ccccc3)cc2)c1 | -1% | 6.5µM* | 18µM* | u | u | u
